Reference: PubChem BioAssay (NCATS)
Records with an inconclusive call do not appear. Calls of active or inactive are those of the source. The call rests on the fitted dose curve; in most records, active means well fitted cell-killing curve with a large enough effect; inconclusive means small, poorly fitted or top-dose-only effect; inactive means flat fitted curve, though single readings scatter.

Assay: Cell Viability - LYMP2-021 (AID 974);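 further: compound exposure lasts 24 hours at 37 °C; nearly all actives have a fitted effect of over 55% in size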
Settings: LYMP2-021 lymphoblastoid cells viability; series mostly up to 92.2 µM; activity change, negative = cytotoxicity: at the top concentration
Excerpt: NIH Chemical Genomics Center [NCGC]
NIH Molecular Libraries Screening Centers Network [MLSCN]
National Institutes of Environmental Health Sciences [NIEHS]
National Toxicology Program [NTP]
We have developed a 1536-well cell-based assay for quantitative high throughput screening (qHTS) against a number of cell lines to determine in vitro cytotoxicity of small molecules. This particular assay uses a human lymphoblastoid cell line (LYMP2-021) purchased from Coriell Institute for Medical Research.
NCGC Assay Protocol Summary:
The CellTiter-Glo luminescent cell viability assay (Promega) is a homogeneous method to measure the number of viable cells in culture. The end point readout of this assay is based on quantitation of intracellular ATP, an indicator of metabolic activity, using the luciferase reaction. Luciferase catalyzes the oxidation of beetle Luciferin to oxyluciferin and light in the presence of ATP. The luminescent signal is proportional to amount of ATP present.
Using the CellTiter-Glo luminescent cell viability assay, the amount of cellular ATP was measured in the lymphoblastoid cell line with complete culture medium following compound treatment for 24 hours. The assay was performed in opaque white Kalypsys 1536-well plates. In the screen, tetraoctylammonium bromide was used as positive control. Library compounds were measured for their ability to cause acute toxicity in the cell line, as reflected by a decrease in intracellular ATP levels, in a concentration-dependent manner. […] AC50 values were determined from concentration-response data modeled with the standard Hill equation.
qHTS protocol for CellTiter Glo lymphoblastoid cellular assay
[Step] [Parameter] [Value] [Description]
1. Reagent; 5 uL; 2500 lymphoblastoid cells/well
2. Time; 5 hr; 37 C incubation
4. Controls; 23 nL; Tetraoctylammonium bromide 6.4pM to 92 uM
5. Time; 24 hr; 37 C incubation
6. Reagent; 5 uL; CellTiter Glo reagent
7. Time; 30 min; Room Temperature
8. Detection; Luminescence; Viewlux plate reader
Keywords: cell viability, cytotoxicity, lymphoblastoid cell line, luminescence, NTPHTS, NTPHTS_NCGC, NIEHS, DSSTox, MLSMR, MLSCN, NIH Roadmap, qHTS, NCGC
On the % scale 0 is the no-effect control and ±100 the full control effect; potency means the concentration at half of the fitted maximal effect.

| Compound | Potency | activity change, negative = cytotoxicity |
| --- | --- | --- |
| CC(=O)[O-].CC(=O)[O-].O.O.O.[Pb+2] | inactive | – |
| C[N+](C)(C)Cc1ccccc1 | – | 4.36% (inactive) |
| BrCCBr | – | 2.51% (inactive) |
| ClC1=C(Cl)C2(Cl)C3C4C=CC(C4)C3C1(Cl)C2(Cl)Cl (stereo not given) | 63.1 µM (active) | – |
| Nc1ccc(Br)cc1 | – | -3.05% (inactive) |
| O=[N+]([O-])c1ccc(Cl)c(Cl)c1 | – | -6.45% (inactive) |
| c1ccc(OP(Oc2ccccc2)Oc2ccccc2)cc1 | – | -1.91% (inactive) |
| Nc1ccccc1Cl | – | -1.94% (inactive) |
| C/C=C/c1ccc2c(c1)OCO2 | – | -14.1% (inactive) |
| Brc1ccc(Oc2cc(Br)c(Br)cc2Br)c(Br)c1 | inactive | – |
| Clc1cc(Cl)c(-c2cc(Cl)c(Cl)cc2Cl)cc1Cl | – | -9.62% (inactive) |
| CC(Cl)Cl | – | -2.35% (inactive) |
| Oc1ccc(Cl)cc1Cl | – | -5.94% (inactive) |
| O=C1C(Cl)=C(Cl)C(=O)C(Cl)=C1Cl | 12.6 µM (active) | – |
| CC(C)(OO)c1ccccc1 | 50.1 µM (active) | – |
| CC(C)(c1ccccc1)c1ccc(O)cc1 | – | -5.56% (inactive) |
| CCSC(=O)Cl | – | -2.2% (inactive) |
| N#CCCCl | inactive | – |
| O=NN(CCO)CCO | – | -1.39% (inactive) |
| CCOP(=S)(OCC)SCSC(C)(C)C | – | -1.5% (inactive) |

| Compound | Potency | activity change, negative = cytotoxicity |
| --- | --- | --- |
| COP(=S)(OC)Oc1ccc([N+](=O)[O-])cc1 | – | -2.81% (inactive) |
| C[C@]12CC[C@H]3[C@@H](CCC4=CC(=O)CC[C@@]43C)[C@@H]1CC[C@@H]2O | – | -15.8% (inactive) |
| [O-][Br+2]([O-])O | inactive | – |
| O=C=NC1CCCCC1 | inactive | – |
| COC1=CC(=O)OC(CCc2ccccc2)C1 (stereo not given) | – | -9.81% (inactive) |
| O=S1OCC2C(CO1)C1(Cl)C(Cl)=C(Cl)C2(Cl)C1(Cl)Cl (stereo not given) | – | -28.5% (inactive) |
| Clc1ccc2ccccc2c1 | – | -6.49% (inactive) |
| COc1ccc(C=O)cc1OC | – | -9.12% (inactive) |
| CCOCN(C(=O)CCl)c1c(C)cccc1CC | 50.1 µM (active) | – |
| C=CC(N)=O | inactive | – |
| CCCC(=O)Cl | – | 0.94% (inactive) |
| OCC(Br)CBr (stereo not given) | – | -8.11% (inactive) |
| CCCCCCCC(=O)Cl | – | -0.162% (inactive) |
| Cc1cccc(C#N)c1 | – | 0.202% (inactive) |
| O=C(O)COc1ccc(Cl)cc1Cl | inactive | – |
| O=C(Cl)/C=C/C(=O)Cl | – | -5.88% (inactive) |
| ClC1=C(Cl)C2(Cl)C3C4CC(C5OC45)C3C1(Cl)C2(Cl)Cl (stereo not given) | 39.8 µM (active) | – |
| NC(=S)Nc1ccccc1 | inactive | – |
| CCC[CH2][Sn]([Cl])([Cl])[Cl] | – | 3.22% (inactive) |
| O=C(Cl)C(Cl)(Cl)Cl | – | -3.38% (inactive) |
